SENP8 block-1: human SENP8 protease inhibitors, primary screen, biochemical, fluorescence, Nedd8 protein substrate, uHTS | recombinant SENP8 | 0.64% of 360,000 active | inhibition, % at 20 µM | AID 602440, 2012; in the data active = inhibition mostly above about 40%, no sharp cut-off; inactive = mostly below about 27%
Platelet DG rel: inhibitors of platelet dense granule secretion, primary screen, cell-based, MLPCN, human platelets; AID 1663, 2009; human platelet-rich plasma, SFLLRN dense granule ATP release, luminescence; inhibition, %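 (compounds screened at 7.5 µM in platelet-rich plasma)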; 0.22% of 300,000 active;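 active = mean replicate score, as percent of positive control, at or above 50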
SENP7 inh: SENP7 protease inhibitors, primary screen, biochemical, luminescence, uHTS | AID 434973, 2010 | inhibition, % at 5 µM | recombinant SENP7, Z-RLRGG-aminoluciferin luminescence, 40 min | 1.5% of 330,000 active;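 active = inhibition above about 50% at the single test dose, limit read from the data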;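 note: plate controls were DMSO with enzyme for no effect and no enzyme buffer wells for full effect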
Target sequence (Q9BQF6 706-1050 limits assumed): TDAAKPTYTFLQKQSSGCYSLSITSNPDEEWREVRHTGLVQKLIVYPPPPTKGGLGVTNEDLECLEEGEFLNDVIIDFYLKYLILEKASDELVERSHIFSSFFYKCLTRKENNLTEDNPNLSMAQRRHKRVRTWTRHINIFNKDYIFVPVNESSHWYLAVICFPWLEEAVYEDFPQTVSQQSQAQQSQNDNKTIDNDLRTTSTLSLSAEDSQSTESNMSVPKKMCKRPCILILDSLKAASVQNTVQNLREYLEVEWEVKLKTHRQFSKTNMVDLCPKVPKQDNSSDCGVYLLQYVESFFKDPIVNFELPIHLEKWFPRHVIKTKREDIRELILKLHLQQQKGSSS
SENP6 inh: SENP6 protease inhibitors, primary screen, biochemical, luminescence, uHTS | Sentrin-specific protease 6 (Homo sapiens), Q9GZR1 | Recombinant SENP6 catalytic domain, aminoluciferin luminescence | inhibition, % at 10 µM | 1.8% of 330,000 active | AID 2599, 2010;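 active = inhibition above about 50% at the single tested dose, limit read from the data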;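 note: plate controls were DMSO wells with enzyme for no effect and DMSO wells lacking enzyme for full effect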
SENP8 block-2: SENP8 protease inhibitors, primary screen, biochemical, luminescence | Sentrin-specific protease 8 (Homo sapiens), Q96LD8 | purified SENP8, Z-RLRGG-aminoluciferin cleavage | inhibition, % at 10 µM | 1.2% of 330,000 active | AID 2540, 2010; in the data active = inhibition above about 50%
SENP8 conf: SENP8 protease inhibitors, retest, confirmation, biochemical, luminescence, single concentration; AID 488912, 2010; Recombinant SENP8, Z-RLRGG-aminoluciferin luminescence, 60 min; shares compounds with SENP7 inh; 40% of 6,200 active; inhibition, % at 12.5 µM;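 active = mean inhibition across replicates above about 50%, limit read from the data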
SENP6 conf: SENP6 protease inhibitors, confirmation, biochemical, luminescence, single concentration | shares compounds with SENP7 inh | recombinant SENP6, Z-RLRGG-aminoluciferin luminescence | inhibition, % at 12.5 µM | 58% of 6,200 active | AID 488915, 2010
SENP7 conf: SENP7 protease inhibitors, retest, confirmation, biochemical, luminescence, single concentration; 69% of 6,200 active; shares compounds with SENP7 inh; inhibition, % at 12.5 µM; recombinant SENP7, Z-RLRGG-aminoluciferin luminescence, 40 min
Casp3 select: caspase-3 protease inhibitors, confirmation, selectivity assay for SENP inhibitor project, biochemical, single concentration. shares compounds with SENP7 inh. purified caspase-3, Z-DEVD-aminoluciferin luminescence, 60 min. inhibition, % at 12.5 µM. 60% of 6,200 active. AID 488918, 2010;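 active = mean inhibition above about 50%, limit read from the data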;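 note: plate controls were enzyme with DMSO for no effect and wells without caspase-3 for full effect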
Target sequence (P42574 28-227 limits assumed): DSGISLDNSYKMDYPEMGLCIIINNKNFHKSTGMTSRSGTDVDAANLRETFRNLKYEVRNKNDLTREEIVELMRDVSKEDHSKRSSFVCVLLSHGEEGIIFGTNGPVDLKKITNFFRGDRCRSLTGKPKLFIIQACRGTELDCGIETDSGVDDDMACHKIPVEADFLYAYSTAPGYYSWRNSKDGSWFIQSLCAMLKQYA
SENP luc ctr: counter-screen for SENP inhibitors: luminescence interference; inhibition, % at 12.5 µM; AID 488919; Pre-incubated SENP8/Z-RLRGG-aminoluciferin, luciferase luminescence interference; shares compounds with SENP7 inh; 39% of 6,200 active;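 active = mean inhibition above about 50% when retested at one dose, limit read from the data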;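 note: plate controls were DMSO wells with completed reaction for no effect and substrate without enzyme for full effect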
Starred values were filed as active, the others as inactive; i = inactive; . = not tested or not shown. Most compounds without a hit are left out; they make up all but 2.4% or so of the library.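 Rule for the calls, unless noted: active = mean inhibition above about 50% in the one-dose retest (limit read from the data); inactive = the rest.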

SMILES | SENP8 block-1 | Platelet DG rel | SENP7 inh | SENP6 inh | SENP8 block-2 | SENP8 conf | SENP6 conf | SENP7 conf | Casp3 select | SENP luc ctr
Brc1ccc(-c2noc(-c3ccccn3)n2)o1 | 23 | 10 | 91* | 85* | 86* | 40 | 86* | 99* | 93* | 39
N#Cc1c(Cl)nc(-c2ccncc2)nc1-c1ccccc1 | -20 | -23 | -6 | 0 | 1 | . | . | . | . | .
CCCC(=O)Nc1nc(-c2ccc3c(c2)OCCO3)cs1 | 16 | . | -4 | -3 | -16 | . | . | . | . | .
O=C(COC(=O)CN1C(=O)NC2(CCCC2)C1=O)Nc1c(Cl)cccc1C(F)(F)F | 14 | 0 | 0 | -2 | 8 | . | . | . | . | .
O=C(CC[C@H]1O[C@@H](n2cnc3c(NC(=O)c4ccccc4)ncnc32)[C@H](O)[C@@H]1O)NCCCN1CCOCC1 | 14 | . | . | . | . | . | . | . | . | .
O=C(Nc1ccc(F)cc1)Nc1ccc(N2CCOCC2)c2nonc12 | 28 | 8 | 57* | 17 | 4 | 4 | 12 | 44 | 44 | 17
CC(=O)Nc1ccc2nc(NC(=O)c3ccc([N+](=O)[O-])s3)sc2c1 | . | 12 | 22 | 64* | 41 | 6 | 8 | 4 | 20 | -1
COc1cccc(NC(=O)Cc2ccccc2)c1 | 18 | -4 | 78* | 74* | 67* | 70* | 65* | 90* | 83* | 76*
O=C(O)c1cc(/C=C/c2ccc(N3CCOCC3)cc2)nc2ccccc12 | -418 | . | 69* | 2 | 70* | 79* | 78* | 96* | 90* | 83*
CCn1c(/C=C/c2c(C)n(CC)c3ccccc23)nc2ccccc2c1=O | -109 | -20 | 1 | 14 | 2 | . | . | . | . | .
Cc1ccc(C(=O)CC(=O)c2ccccc2)cc1 | 20 | 1 | 66* | 75* | 70* | -4 | 66* | 91* | 50* | 44
COc1ccc(C2=NN3C(C2)c2ccccc2OC32C(=O)N(C)c3ccccc32)cc1 (configuration not stated) | -452 | 4 | 80* | 91* | 79* | 12 | 4 | 14 | 8 | 5
COc1cc2sc3cc(NCc4ccc(C)o4)ccc3c(=O)c2cc1OC | i | . | 87* | -23 | 81* | -9 | 56* | 88* | 80* | 62*
O=C(Nc1cccc(F)c1)C1CCCN(c2cnccn2)C1 (configuration not stated) | -402 | -3 | 3 | -1 | 1 | . | . | . | . | .
CCC(=O)Nc1cccc(-c2nnc(-c3cccc(NC(=O)CC)c3)o2)c1 | -15 | -17 | -18 | -13 | -6 | . | . | . | . | .
CCOc1ccccc1NC(=O)c1cc2ccccc2oc1=O | 31 | -3 | 8 | -24 | -6 | . | . | . | . | .
N#Cc1c(/N=C/c2cc3ccccc3s2)sc2c1CCC2 | 10 | -9 | -14 | -24 | -17 | . | . | . | . | .
CCCCOc1ccc(C(=O)Nc2ccncc2)cc1 | 13 | 10 | 38 | 57* | 43 | 45 | 40 | 77* | 52* | 22
O=C(COC(=O)c1ccc(Cl)cc1O)NC(=O)C1CCCCC1 | -20 | 1 | 5 | 5 | 4 | . | . | . | . | .
O=c1nc2c(-c3cccc(Br)c3)n[nH]n2c2ccccc12 | -304 | 2 | 80* | 88* | 92* | 38 | 45 | 24 | 61* | 4
CCOC(=O)/C=c1\s/c(=C\c2sccc2C)c(=O)n1CC(=O)NCc1ccc(C)cc1 | . | 2 | 3 | 1 | 7 | . | . | . | . | .
NC(=S)n1[nH]c(-c2ccc([N+](=O)[O-])cc2)c(N=Nc2cccc(Cl)c2)c1=O | 34 | 6 | -8 | 10 | 1 | . | . | . | . | .
Oc1ccc(-c2csc(-c3ccccc3)n2)cc1O | 13 | 12 | 29 | 54* | 36 | 60* | 56* | 73* | 10 | 68*
COc1ccc(/C=N/N2C(=O)c3ccccc3C2=O)cc1 | 7 | 33 | 87* | 88* | 79* | 3 | 74* | 70* | 85* | 25
O=C(NCCN1CCC(n2c(=O)[nH]c3ccccc32)CC1)c1ccc(F)cc1Cl | 14 | . | . | . | . | . | . | . | . | .
SMILES | SENP8 block-1 | Platelet DG rel | SENP7 inh | SENP6 inh | SENP8 block-2 | SENP8 conf | SENP6 conf | SENP7 conf | Casp3 select | SENP luc ctr
Cc1ccc(C(=O)NCC(c2ccc(F)cc2)N2CCOCC2)s1 (configuration not stated) | 12 | . | 0 | -1 | 8 | . | . | . | . | .
CCOC(=O)C1C(=O)NC(C(=O)OCC)(C(=O)OCC)C1C(C)CC (configuration not stated) | 15 | . | . | . | . | . | . | . | . | .
N=c1oc2ccc(Cl)cc2cc1C(=O)Nc1ccc(F)cc1 | 4 | -4 | -13 | -20 | -4 | . | . | . | . | .
COC(=O)c1ccc(CSc2nc3ccccc3o2)cc1 | 16 | 3 | 91* | 85* | 87* | -24 | 91* | 100* | 80* | 65*
CC(=O)N1CCN(C2=Nc3cccc4cccc2c34)CC1 | -125 | -6 | 4 | 81* | 67* | 3 | 13 | 7 | 4 | 5
CC(=O)Oc1cc(C(=O)OCC(=O)N2CCc3ccccc3C2)cc(OC(C)=O)c1OC(C)=O | 0 | . | -4 | -11 | 3 | . | . | . | . | .
CCC(=O)Nc1ccc2c(c1)C(=O)c1ccccc1C2=O | 18 | 1 | 38 | 16 | 8 | . | . | . | . | .
Oc1ccc(Br)cc1-c1cc(-c2ccccc2)n[nH]1 | 21 | 9 | 1 | -17 | -21 | . | . | . | . | .
c1ccc2c(C3=NNC(=NC4CC4)SC3)c[nH]c2c1 | -7 | 56* | 30 | 63* | 36 | 48 | 45 | 81* | 80* | 67*
Cc1cccc(NCc2nc3ccccc3n2C)c1 | 15 | 1 | 56* | 50* | 29 | 42 | 42 | 79* | 71* | 56*
CCOc1ccc(/C=C2\CCc3ccccc3C2=O)cc1 | -3 | 16 | 99* | 97* | 95* | -3 | 88* | 14 | 34 | 12
O=C(Nc1ccc(N2CCCCC2)cc1)c1ccc(F)cc1 | 12 | 10 | 83* | 79* | 68* | 11 | 14 | 20 | 47 | 10
Cc1cc(-c2nc3ccccc3[nH]2)ccc1N | -392 | 27 | 91* | 50* | 70* | 87* | 86* | 99* | 93* | 87*

Bioassay records: PubChem BioAssay, several laboratories
